“And” between values parts separate entries of the source, which are not always exact repeats. Identical values can stand only once. Where a structure was tested more than once in an assay, its records may differ in their call. The source made the active and inactive calls. Unless noted, calls follow the shape of the dose curve; as a rule, active = well fitted curve in the direction sought with a large enough effect in the repeat runs; inconclusive = weak or mixed curves; inactive = no such curve, though single readings can be large; an effect the other way counts as inactive or inconclusive.
How the values were obtained:
[1] = qHTS assay to identify small molecule antagonists of the thyroid receptor (TR) signaling pathway - cell viability counter screen (AID 743064); also: nearly all actives have a fitted effect of over 50% in size; also: potency is read from the fitted curve at half-maximal effect
Outline: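 In rat pituitary GH3.TRE-Luc reporter cells co-exposed to compound and 1 nM T3 for 23.5 h, cytotoxicity was assessed with CellTiter-Fluor in the same wells, read by fluorescence.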

[2] = qHTS assay to identify small molecule antagonists of the thyroid receptor (TR) signaling pathway (AID 743065); also: nearly all actives have a fitted effect of over 55% in size; also: potency is read from the fitted curve at half-maximal effect
Outline: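 GH3.TRE-Luc rat pituitary cells carrying two TR response elements driving luciferase were plated for 4 h, given compound plus 1 nM T3 (final), and incubated 23.5 h at 37 C. ONE-Glo luminescence measured reporter inhibition; CellTiter-Fluor fluorescence tracked cytotoxicity.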

[3] = system: thyroid hormone receptor (rat, GH3 cells); assay: qHTS assay to identify small molecule agonists of the thyroid receptor (TR) signaling pathway (AID 743066; calls by dose curve)
[4] = target: Estrogen receptor (Homo sapiens) (UniProt P03372); assay: qHTS assay to identify small molecule antagonists of the estrogen receptor alpha (ER-alpha) signaling pathway (AID 743069; active = well fitted curve in the direction sought with a large enough effect in the signal ratio in the repeat runs, not every such curve was filed as active; inconclusive = weak or mixed curves, or effect the other way; inactive = no such curve, though single readings can be large or run the other way; the % refers to the signal ratio)
Sequence of Estrogen receptor (Homo sapiens) (P03372 whole entry, looked up): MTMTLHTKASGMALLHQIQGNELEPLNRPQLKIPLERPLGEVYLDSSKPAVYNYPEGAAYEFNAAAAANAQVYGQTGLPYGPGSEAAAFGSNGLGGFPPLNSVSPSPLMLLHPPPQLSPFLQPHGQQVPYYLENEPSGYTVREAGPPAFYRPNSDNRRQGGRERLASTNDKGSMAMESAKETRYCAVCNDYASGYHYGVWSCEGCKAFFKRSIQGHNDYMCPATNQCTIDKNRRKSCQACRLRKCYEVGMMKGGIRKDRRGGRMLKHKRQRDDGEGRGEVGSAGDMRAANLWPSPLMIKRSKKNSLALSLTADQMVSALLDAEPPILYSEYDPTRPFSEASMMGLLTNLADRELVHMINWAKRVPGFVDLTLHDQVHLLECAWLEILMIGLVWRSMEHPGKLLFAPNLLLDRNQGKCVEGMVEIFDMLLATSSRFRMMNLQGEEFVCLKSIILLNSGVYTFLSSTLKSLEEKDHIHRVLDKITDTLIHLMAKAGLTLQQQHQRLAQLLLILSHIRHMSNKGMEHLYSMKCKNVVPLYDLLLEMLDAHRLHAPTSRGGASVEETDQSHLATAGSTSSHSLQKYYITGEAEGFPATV
Outline: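 A 17beta-estradiol challenge was applied right after compound transfer to ER-alpha-UAS-bla HEK293 cells previously kept in charcoal-stripped serum. Plates stood 18 hr at 37C and 5% CO2; fluorescence was read following 2 hr FRET substrate loading at room temperature.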

[5] = qHTS assay to identify small molecule antagonists of the estrogen receptor alpha (ER-alpha) signaling pathway - cell viability counter screen (AID 743074; calls by dose curve;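 also: HEK293 cells carrying ER-alpha-UAS-bla reporter stimulated with 17beta-estradiol; nearly all actives have a fitted effect of over 45% in size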)
[6] = target: Estrogen receptor (Homo sapiens) (UniProt P03372); assay: qHTS assay to identify small molecule agonists of the estrogen receptor alpha (ER-alpha) signaling pathway (AID 743075; calls by dose curve;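 also: HEK293 GripTite cells with ER-alpha and UAS-driven beta-lactamase reporter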; also: potency is read from the fitted curve at half-maximal effect)
[7] = target: Estrogen receptor (Homo sapiens) (UniProt P03372); assay: qHTS assay to identify small molecule agonists of the estrogen receptor alpha (ER-alpha) signaling pathway using the BG1 cell line (AID 743079); also: nearly all actives have a fitted effect of over 20% in size; also: potency is read from the fitted curve at half-maximal effect
[8] = qHTS assay to identify small molecule antagonists of the estrogen receptor alpha (ER-alpha) signaling pathway using the BG1 cell line (AID 743080; calls by dose curve;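 also: BG1 cells stimulated with 17beta-estradiol alongside compound; nearly all actives have a fitted effect of over 25% in size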; also: potency is read from the fitted curve at half-maximal effect)
Outline: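 BG1-Luc-4E2 cells (endogenous full-length ER-alpha, stable 4×ERE-luciferase) were starved 5 days in phenol-red-free medium with 10% charcoal-stripped FBS, plated 24 h, then given compound plus 17beta-estradiol for 21.5 h at 37 C; ONE-Glo luminescence read after 30 min.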

[9] = qHTS assay to identify small molecule antagonists of the estrogen receptor alpha (ER-alpha) signaling pathway using the BG1 cell line - cell viability counter screen (AID 743081);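 also: compound given together with 17beta-estradiol as the ER stimulus; nearly all actives have a fitted effect of over 45% in size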; also: potency is read from the fitted curve at half-maximal effect
Aromatase (Homo sapiens) = Aromatase (Homo sapiens) (UniProt P11511); assay: qHTS assay to identify aromatase inhibitors (AID 743083); also: nearly all actives have a fitted effect of over 55% in size; also: potency is read from the fitted curve at half-maximal effect
Sequence of Aromatase (Homo sapiens) (P11511 whole entry, looked up): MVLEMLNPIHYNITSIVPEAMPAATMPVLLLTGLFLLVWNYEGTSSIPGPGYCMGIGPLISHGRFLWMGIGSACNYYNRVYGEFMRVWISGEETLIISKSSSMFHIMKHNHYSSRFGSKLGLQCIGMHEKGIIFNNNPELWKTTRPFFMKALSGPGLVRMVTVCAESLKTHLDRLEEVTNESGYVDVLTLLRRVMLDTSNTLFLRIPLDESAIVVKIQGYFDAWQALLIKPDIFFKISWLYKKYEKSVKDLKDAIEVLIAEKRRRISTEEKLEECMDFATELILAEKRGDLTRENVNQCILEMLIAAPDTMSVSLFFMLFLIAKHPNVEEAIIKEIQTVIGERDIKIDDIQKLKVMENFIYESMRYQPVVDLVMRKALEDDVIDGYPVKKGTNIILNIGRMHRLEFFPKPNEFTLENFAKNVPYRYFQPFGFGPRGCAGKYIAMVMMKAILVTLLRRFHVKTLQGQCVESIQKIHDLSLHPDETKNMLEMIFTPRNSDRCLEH

[10] = qHTS assay to identify aromatase inhibitors - cell viability counter screen (AID 743084);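 also: cells stimulated with testosterone during compound exposure; nearly all actives have a fitted effect of over 55% in size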; also: potency is read from the fitted curve at half-maximal effect
[11] = target: Aryl hydrocarbon receptor (Homo sapiens) (UniProt P35869); assay: qHTS assay to identify small molecule that activate the aryl hydrocarbon receptor (AhR) signaling pathway (AID 743085); also: nearly all actives have a fitted effect of over 15% in size; also: potency is read from the fitted curve at half-maximal effect;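 as to activation: HG2L7.5c1 human HepG2 liver cells with stably integrated DRE-driven firefly reporter; series mostly up to about 70 µM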
Sequence of Aryl hydrocarbon receptor (Homo sapiens) (P35869 whole entry, looked up): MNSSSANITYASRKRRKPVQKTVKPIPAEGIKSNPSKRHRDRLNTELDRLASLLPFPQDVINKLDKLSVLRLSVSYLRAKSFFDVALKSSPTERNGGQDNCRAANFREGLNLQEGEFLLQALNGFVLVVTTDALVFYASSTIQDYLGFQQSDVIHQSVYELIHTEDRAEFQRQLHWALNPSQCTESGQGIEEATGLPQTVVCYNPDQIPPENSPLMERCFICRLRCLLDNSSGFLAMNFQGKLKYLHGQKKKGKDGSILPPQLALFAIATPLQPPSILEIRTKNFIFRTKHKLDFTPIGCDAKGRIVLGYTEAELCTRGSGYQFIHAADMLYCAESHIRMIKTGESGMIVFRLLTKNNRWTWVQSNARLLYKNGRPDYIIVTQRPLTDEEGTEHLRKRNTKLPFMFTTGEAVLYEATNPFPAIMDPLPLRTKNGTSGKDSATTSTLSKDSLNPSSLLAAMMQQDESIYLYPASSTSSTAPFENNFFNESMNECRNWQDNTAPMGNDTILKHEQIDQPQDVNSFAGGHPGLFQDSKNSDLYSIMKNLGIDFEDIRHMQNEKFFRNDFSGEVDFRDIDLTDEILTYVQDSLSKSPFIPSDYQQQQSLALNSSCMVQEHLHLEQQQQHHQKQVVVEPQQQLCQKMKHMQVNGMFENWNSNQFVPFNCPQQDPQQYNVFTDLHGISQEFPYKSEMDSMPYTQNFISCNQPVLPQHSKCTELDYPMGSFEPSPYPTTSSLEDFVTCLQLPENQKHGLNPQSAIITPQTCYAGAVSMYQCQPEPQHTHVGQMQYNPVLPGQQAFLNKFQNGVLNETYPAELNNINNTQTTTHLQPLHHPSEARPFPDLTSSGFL
Outline: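 AhR agonist activity is inferred from enhanced light output of a DRE-controlled firefly luciferase reporter in HepG2 cells, measured with ONE-Glo following 24 h treatment at 37C.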

[12] = qHTS assay to identify small molecule that activate the aryl hydrocarbon receptor (AhR) signaling pathway - cell viability counter screen (AID 743086);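 also: HepG2 liver cells carrying the AhR DRE luciferase reporter; series mostly up to about 70 µM; nearly all actives have a fitted effect of over 45% in size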
Outline: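 HepG2-AhR-luc (HG2L7.5c1) cells, 4000/well, were preincubated 5 h at 37C, exposed to compound in qHTS format for 24 hr at 37C, then given CellTiter-Fluor for 30 min; viability was read as fluorescence in the reporter wells.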

[13] = target: Peroxisome proliferator-activated receptor gamma (Homo sapiens) (UniProt P37231); assay: qHTS assay to identify small molecule agonists of the peroxisome proliferator-activated receptor gamma (PPARg) signaling pathway (AID 743094; active = well fitted activation curve with a large enough effect in the signal ratio in the repeat runs, not every such curve was filed as active; inconclusive = weak or mixed curves, or effect the other way; inactive = no such curve, though single readings can be large or run the other way; the % refers to the signal ratio)
Sequence of Peroxisome proliferator-activated receptor gamma (Homo sapiens) (P37231 whole entry, looked up): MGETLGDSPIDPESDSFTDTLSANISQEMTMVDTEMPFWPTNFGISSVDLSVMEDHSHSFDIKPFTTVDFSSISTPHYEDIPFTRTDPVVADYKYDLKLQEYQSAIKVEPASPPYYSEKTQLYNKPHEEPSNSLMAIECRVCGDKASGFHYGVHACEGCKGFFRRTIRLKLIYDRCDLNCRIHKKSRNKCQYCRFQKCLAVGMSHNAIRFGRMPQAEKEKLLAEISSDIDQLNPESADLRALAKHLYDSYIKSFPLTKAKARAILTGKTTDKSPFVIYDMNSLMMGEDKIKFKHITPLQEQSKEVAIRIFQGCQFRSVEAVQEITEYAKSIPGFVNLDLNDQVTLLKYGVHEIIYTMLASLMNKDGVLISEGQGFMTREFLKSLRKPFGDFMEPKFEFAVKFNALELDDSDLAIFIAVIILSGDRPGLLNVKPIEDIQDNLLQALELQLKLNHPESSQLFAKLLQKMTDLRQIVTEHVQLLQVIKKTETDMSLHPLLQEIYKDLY
Outline: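 Agonism was assessed in a beta-lactamase reporter system, HEK293H cells with a stably integrated UAS-bla construct under PPARg control; the 17 h treatment at 37C preceded a 1 h room-temperature FRET substrate read.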

[14] = target: Peroxisome proliferator-activated receptor gamma (Homo sapiens) (UniProt P37231); assay: qHTS assay to identify small molecule antagonists of the peroxisome proliferator-activated receptor gamma (PPARg) signaling pathway (AID 743191; calls by dose curve; also: series mostly up to about 63 µM; nearly all actives have a fitted effect of over 30% in size)
Outline: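 GeneBLAzer PPARg UAS-bla HEK293H cells carrying a UAS-driven beta-lactamase reporter were plated at 3000 cells/well, preincubated 5 h at 37C, then given compound for 17 h at 37C; LiveBLAzer B/G FRET substrate was read after 1 h at room temperature.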

[15] = qHTS assay to identify small molecule antagonists of the peroxisome proliferator-activated receptor gamma (PPARg) signaling pathway - cell viability counter screen (AID 743194); also: nearly all actives have a fitted effect of over 55% in size
Outline: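 PPARg-UAS-bla HEK293H cells were plated, rested 5 h at 37 C, then treated with compounds plus rosiglitazone (50 nM final) for 17 h at 37 C; viability was then read by CellTiter-Glo luminescence after 30 min at room temperature.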

[16] = qHTS assay for small molecule agonists of the antioxidant response element (ARE) signaling pathway (AID 743202; active = well fitted activation curve with a large enough effect in the signal ratio in the repeat runs, not every such curve was filed as active; inconclusive = weak or mixed curves, or effect the other way; inactive = no such curve, though single readings can be large or run the other way; the % refers to the signal ratio; also: potency is read from the fitted curve at half-maximal effect)
Outline: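 Following a 16 h, 37 C exposure of reporter HepG2 cells (ARE-driven beta-lactamase, 2,000 cells/well) to compounds, FRET substrate was applied for 2 h at room temperature and fluorescence intensity recorded.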

[17] = qHTS assay for small molecule agonists of the antioxidant response element (ARE) signaling pathway - cell viability counter screen (AID 743203; calls by dose curve; also: nearly all actives have a fitted effect of over 55% in size; also: potency is read from the fitted curve at half-maximal effect)
Outline: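 ATP content via CellTiter-Glo luminescence served as the viability measure. Cells: ARE-bla HepG2, 2,000 per well. Exposure: 16 hrs, 37C/5% CO2.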

[18] = qHTS assay for small molecule activators of the heat shock response signaling pathway - cell viability counter screen (AID 743209); also: nearly all actives have a fitted effect of over 50% in size
Outline: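 Compounds dissolved in DMSO were added to overnight-plated HSE-bla HeLa cells and left 5 h at 37 C. Cell viability was quantified by luminescence using CellTiter-Glo.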

[19] = qHTS assay for small molecule activators of the heat shock response signaling pathway (AID 743210; active = well fitted activation curve with a large enough effect in the signal ratio in the repeat runs, with a control signal flat, not every such curve was filed as active; inconclusive = weak or mixed curves; the % refers to the signal ratio; also: series mostly up to about 63 µM)
Outline: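 Heat shock element–beta-lactamase HeLa reporter cells; qHTS with compounds for 5 h at 37 C; detection by FRET substrate fluorescence after 2.5 h at RT.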

Measured: Potency

CC(=O)Nc1ccc(C(=O)O)cc1
inactive: [1] | [2] | [3] | [4] | [5] | [6] | [7] | [8] | [9] | Aromatase (Homo sapiens) | [10] | [11] | [12] | [13] | [14] | [15] | [16] | [17] | [18] | [19]

O=Nc1ccc(O)cc1
inactive: [1] | [2] | [3] | [4] | [5] | [6] | [7] | [8] | [9] | Aromatase (Homo sapiens) | [10] | [12] | [13] | [14] | [15] | [16] | [17] | [18]
53.2 µM (active) and inactive: [11]

CC#C[C@]1(O)CC[C@H]2[C@@H]3CCC4=CC(=O)CCC4=C3[C@@H](c3ccc(N(C)C)cc3)C[C@@]21C
inactive: [3] | [5] | [6] | [9] | [10] | [11] | [12] | [17] | [18]
active: [1] 9.44 µM and 34.4 µM | [2] 4.73 µM and 24.3 µM | [8] 16.8 µM and 68.6 µM | Aromatase (Homo sapiens) 11.9 µM and 30.6 µM

CC(C)(N=C=O)c1cccc(C(C)(C)N=C=O)c1
inactive: [1] | [2] | [3] | [5] | [9] | Aromatase (Homo sapiens) | [10] | [11] | [12] | [13] | [14] | [15] | [16] | [17] | [18]

O=C(Oc1ccccc1)c1ccc(O)cc1
inactive: [1] | [2] | [3] | [5] | [9] | Aromatase (Homo sapiens) | [10] | [11] | [12] | [13] | [14] | [15] | [16] | [17] | [18]

CC1(C)O[C@@H]2C[C@H]3[C@@H]4C[C@H](F)C5=CC(=O)CC[C@]5(C)[C@H]4[C@@H](O)C[C@]3(C)[C@]2(C(=O)CO)O1
inactive: [1] | [2] | [3] | [5] | [7] | [9] | Aromatase (Homo sapiens) | [10] | [11] | [12] | [13] | [15] | [16] | [17] | [18] | [19]

CC[Si](OC(C)=O)(OC(C)=O)OC(C)=O
inactive: [1] | [2] | [3] | [4] | [5] | [6] | [7] | [8] | [9] | Aromatase (Homo sapiens) | [10] | [11] | [12] | [13] | [14] | [15] | [16] | [17] | [18] | [19]

CCCCC(CC)COC(=O)/C=C\C(=O)OCC(CC)CCCC (centres undefined)
inactive: [1] | [2] | [3] | [5] | [9] | Aromatase (Homo sapiens) | [10] | [11] | [12] | [13] | [14] | [15] | [17] | [18]

Clc1ccc(Cl)c(Cl)c1Cl
inactive: [1] | [2] | [3] | [5] | [9] | Aromatase (Homo sapiens) | [10] | [11] | [12] | [13] | [14] | [15] | [16] | [17] | [18]

NCCc1ccc(O)c(O)c1
inactive and 54.6 µM (active): [9]
inactive: [3] | [4] | [5] | [6] | Aromatase (Homo sapiens) | [11] | [12] | [13] | [14] | [15] | [17] | [18]
active: [1] 27.4 µM | [2] 48.7 µM | [10] 27.4 µM | [16] 109 nM and 376 nM

CCc1ccccc1O
inactive: [1] | [2] | [3] | [4] | [6] | [7] | [8] | [9] | Aromatase (Homo sapiens) | [10] | [11] | [12] | [13] | [14] | [15] | [16] | [17] | [18]

Cc1cc(O)c2c(c1)C(=O)c1cc(O)cc(O)c1C2=O
inactive and 30.6 µM (active): [1]
inactive: [3] | [4] | [5] | [8] | [12] | [13] | [15] | [18]
active: [2] 23.8 µM and 15.4 µM | [9] 29.9 µM and 24.3 µM | Aromatase (Homo sapiens) 23.8 µM and 54.5 µM | [10] 11.9 µM and 24.3 µM | [11] 5.97 µM and 34.4 µM | [16] 4.23 µM | [17] 23.8 µM

Cc1cc(=O)[nH]c(C(C)C)n1
inactive: [1] | [3] | [4] | [5] | [6] | [7] | [8] | [9] | Aromatase (Homo sapiens) | [10] | [11] | [12] | [13] | [14] | [15] | [16] | [17] | [18]

O=[N+]([O-])c1cccc(Cl)c1
inactive: [1] | [3] | [4] | [5] | [6] | [7] | [8] | [9] | Aromatase (Homo sapiens) | [10] | [11] | [12] | [13] | [14] | [15] | [16] | [17] | [18]

O=C(c1ccc(O)cc1)c1ccc(O)cc1O
active: [6] 11.1 µM [inconclusive] and 21.9 µM [inconclusive] | [7] 5.5 µM and 9.69 µM | [11] 24.3 µM
inactive: [1] | [3] | [5] | [8] | [9] | Aromatase (Homo sapiens) | [10] | [12] | [13] | [15] | [17] | [18]

Source: PubChem BioAssay (Tox21)
